From PubChem BioAssay (EPA / NIEHS)
Results filed as inconclusive are left out. The source made the active and inactive calls. The calls were made as follows: active = hit-call score of the fitted dose curve at least 0.9, where 1 is the maximum; inconclusive = response in the unintended direction; inactive = score below 0.9. Where a SMILES comes first, the peptide text is derived from it. [ ]: non-standard residue; d: D form. The star is where a group is joined. Sta = CC(C)C[C@H](N)[C@@H](O)CC(=O)O; Isovaleryl = CC(C)CC(=O)*

How the values were obtained:
[1] = biological target: Cellular tumor antigen p53 (Homo sapiens) (UniProt P04637); assay: TOX21_p53_BLA_p2_ratio: Tox21 HCT-116 p53 Agonism Beta-lactamase Assay, Ratio, Phase 2 (AID 2283592)
In short: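 DMSO-normalized, positive-direction endpoint derived from the 460 nm/530 nm FRET ratio in HCT116 p53 beta-lactamase reporter cells exposed 16 h at 37C and loaded with CCF4-AM for 2 h.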

[2] = TOX21_p53_BLA_p5_viability: Viability Assessment in the Tox21 HCT-116 p53 Agonism Beta-lactamase Assay, Phase 5 (AID 2283600)
In short: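 Here cell health was gauged by ATP levels in wells holding 4000 cells, each treated 16 h with DMSO-delivered compounds at 217-fold dilution; reduced luminescence marked toxicity.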

[3] = biological target: Cellular tumor antigen p53 (Homo sapiens) (UniProt P04637); assay: TOX21_p53_BLA_p5_ratio: Tox21 HCT-116 p53 Agonism Beta-lactamase Assay, Ratio, Phase 5 (AID 2283599)
In short: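 HCT-116 p53-bla cells (4000/well) plated 5 h, dosed with compound (217-fold DMSO dilution) for 16 h at 37 C; CCF4-AM substrate 2 h at room temperature. Activity is the 460/530 nm emission ratio (405 nm excitation), fitted in gain-of-signal direction versus DMSO.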

[4] = biological target: Cellular tumor antigen p53 (Homo sapiens) (UniProt P04637); assay: TOX21_p53_BLA_p4_ratio: Tox21 HCT-116 p53 Agonism Beta-lactamase Assay, Ratio, Phase 4 (AID 2283601)
In short: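 HCT-116 p53 beta-lactamase reporter cells (4000/well) preincubated 5 h, then compound (217-fold dilution of DMSO stock) for 16 h at 37C. CCF4-AM substrate added 2 h at room temperature; 460/530 nm emission ratio fitted upward versus DMSO.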

[5] = TOX21_p53_BLA_p3_viability: Viability Assessment in the Tox21 HCT-116 p53 Agonism Beta-lactamase Assay, Phase 3 (AID 2283593);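 also: cells exposed to compound for 16 h before reading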
In short: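 HCT116 cells, 4000/well, dosed 5 h after plating by pin transfer (217-fold dilution from DMSO stock) and incubated 16 h at 37C, 5% CO2. Viability read as ATP luminescence with CellTiter-Glo after 30 min at room temperature.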

[6] = biological target: Cellular tumor antigen p53 (Homo sapiens) (UniProt P04637); assay: TOX21_p53_BLA_p3_ratio: Tox21 HCT-116 p53 Agonism Beta-lactamase Assay, Ratio, Phase 3 (AID 2283596)
In short: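 Cells were seeded at 4000/well, rested 5 h at 37C, then dosed with DMSO compound solutions (217-fold dilution) for 16 h. CCF4-AM substrate was loaded for 2 h at room temperature, and the 460/530 nm emission ratio was fitted for gain of signal versus DMSO.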

[7] = TOX21_p53_BLA_p4_viability: Viability Assessment in the Tox21 HCT-116 p53 Agonism Beta-lactamase Assay, Phase 4 (AID 2283597);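 also: hits lower the luminescence signal meaning cytotoxicity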
In short: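 In this multiplexed secondary endpoint, HCT116 cells (4000 per well, compound at 5 h, 16 h treatment) received CellTiter-Glo after the beta-lactamase read. Luminescence after 30 min RT reflects ATP, and falling signal marks cytotoxicity.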

Measured: outcome

Cellular tumor antigen p53 (Homo sapiens), sequence (P04637 whole entry, looked up): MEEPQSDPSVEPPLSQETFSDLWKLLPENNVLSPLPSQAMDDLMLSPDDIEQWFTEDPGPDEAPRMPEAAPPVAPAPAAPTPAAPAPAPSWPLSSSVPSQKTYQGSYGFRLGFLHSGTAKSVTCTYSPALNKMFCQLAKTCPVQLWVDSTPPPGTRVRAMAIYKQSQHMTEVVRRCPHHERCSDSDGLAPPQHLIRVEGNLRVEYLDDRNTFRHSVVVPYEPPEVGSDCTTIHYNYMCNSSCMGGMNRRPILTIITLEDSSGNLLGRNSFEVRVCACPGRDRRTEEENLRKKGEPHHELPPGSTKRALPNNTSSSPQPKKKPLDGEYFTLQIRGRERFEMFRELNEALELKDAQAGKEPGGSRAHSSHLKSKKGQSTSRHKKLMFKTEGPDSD

COc1ccc2cc([C@H](C)CO)ccc2c1
inactive: [1] | [2]

CCCC(=O)C(=O)O
inactive: [1] | [3] | [2] | [4]

CCN(CC)CCOC(=O)C(c1ccccc1)C1CCCCC1 (stereo unspecified)
inactive: [1] | [2]

S=C=Nc1ccc(N=C=S)cc1
inactive: [1] | [3] | [2] | [4]

CCCN(CC)C(CC)C(=O)Nc1c(C)cccc1C (stereo unspecified)
inactive: [1] | [2]

C[C@@H](O)[C@H]1C(=O)N2C(C(=O)O)=C([C@H]3CCCO3)S[C@H]12
inactive: [1] | [2] | [4]

Cc1cccc(C)c1NC(=O)CN1CCCCCC1
inactive: [1] | [2]

COC(=O)NN
inactive: [5] | [6] | [7] | [3] | [2]

NCc1ccc(S(N)(=O)=O)cc1
inactive: [5] | [6] | [7] | [3] | [2]

CCCCCCCCCCCCCCCCN(C)C
inactive: [1] | [2] | [4]

CC(C)CC(=O)N[C@H](C(=O)N[C@H](C(=O)N[C@@H](CC(C)C)[C@@H](O)CC(=O)N[C@@H](C)C(=O)N[C@@H](CC(C)C)[C@@H](O)CC(=O)O)C(C)C)C(C)C (Isovaleryl-VV[Sta]A[Sta]-OH)
inactive: [1] | [2] | [4]

O=C(O)CC/C=C\CC[C@@H]1[C@@H](N2CCCCC2)[C@@H](O)C[C@@H]1OCc1ccc(-c2ccccc2)cc1
inactive: [5] | [6]

CC(C)(C)NCC(O)COc1cccc2c1CCC(=O)N2 (stereo unspecified)
inactive: [1] | [4]

CNS(=O)(=O)Cc1ccc2[nH]cc(CCN(C)C)c2c1
inactive: [5] | [6] | [7] | [3] | [2]

CC(=O)OCC(C)C
inactive: [5] | [6]
